Records with an inconclusive call do not appear. Where a call stands in place of a potency, no number is given. Activity calls are given as the source filed them. Calls follow the shape of the dose curve; as a rule, active = well fitted inhibition curve with a large enough effect; inconclusive = small, poorly fitted or top-dose-only effect; inactive = flat fitted curve, though single readings scatter.
Each compound was assayed against Calcium and integrin-binding protein 1 (Homo sapiens) (UniProt Q99828) (assay: Primary qHTS for Identification of Calcium Integrin Binding Protein 1 (CIB1) Competitor (AID 1508620;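 also: GST tagged CIB1 binding a fluorescein labelled alphaIIb integrin peptide tracer; top concentration of the series differs between compounds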)). Settings: CIB1-GST / FITC-alphaIIb peptide fluorescence polarization; series mostly up to 114 µM.
Chain of Calcium and integrin-binding protein 1 (Homo sapiens) (Q99828 whole entry, looked up): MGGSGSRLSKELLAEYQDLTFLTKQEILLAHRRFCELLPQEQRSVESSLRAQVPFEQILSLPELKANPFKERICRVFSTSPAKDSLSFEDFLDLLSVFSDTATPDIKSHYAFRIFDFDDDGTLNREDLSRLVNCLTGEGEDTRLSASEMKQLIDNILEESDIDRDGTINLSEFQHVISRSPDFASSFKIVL
Outline: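 CIB1-GST (1 uM final) and compound incubated 15 min at room temperature before adding FITC-alphaIIb peptide tracer (100 nM final). Competition for binding read by fluorescence polarization (ex 480, em 540) after another 15 min at room temperature.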

Structure (SMILES) | Potency
CC(=O)N1CCc2cc(S(=O)(=O)Nc3ccc(C)c(C)c3)ccc21 | inactive
COc1ccc(CN(Cc2ccccc2)C(=O)c2ccccc2N)cc1COc1ccc(NC(C)=O)cc1 | inactive
Cc1cc2c(s1)c1cnn(Cc3cccc4cccnc34)c(=O)c1n2C | inactive
N[C@@H](Cc1ccccc1)C(=O)Nc1ccc(Cl)cc1C(=O)c1ccc[nH]1 | inactive
Cc1c(C(=O)OCC2CCCCO2)[nH]c2c1C(=O)CC(c1ccco1)C2 (stereo not given) | inactive
Cc1cc(C)n2ncc(C(=O)Nc3ccc(Br)cc3)c2n1 | inactive
O=C(OCC#CCSc1nnc(-c2ccc3ccccc3c2)o1)c1cccs1 | inactive
Cc1cc(C=CC#N)cc(C)c1Nc1nc(Nc2ccc3scnc3c2)c2[nH]cnc2n1 | inactive
Cc1cc(N[S+](=O)([O-])c2cc3c(cc2Cl)NC(=O)CO3)ccc1Br | inactive
O=C1CCc2cc(S(=O)(=O)Nc3cccc4ccccc34)ccc2N1 | inactive
CC(=O)c1cc2c(s1)c1cnn(Cc3ccccc3F)c(=O)c1n2C | inactive
O=C1CCCC2=C1C(c1[nH]ncc1Cl)NC(=NCc1ccco1)N2 (stereo not given) | inactive
COC(=O)c1ccc(Cn2ncc3c4sc(C)cc4n(C)c3c2=O)cc1 | inactive
COc1ccc(C2Nc3ccccc3C(=O)N2Cc2ccco2)cc1COc1ccc(N)cc1 (stereo not given) | inactive
CCCCN(C)C(=O)Cn1nc(-c2ccc(C(C)=O)cc2)ccc1=O | inactive
Cc1cccc(-c2ccc3ncnc(NCc4cccc(F)c4)c3c2)c1 | inactive
CC(=O)c1ccc(N2CCN(S(=O)(=O)c3ccc4c(c3)oc(=O)n4C)CC2)cc1 | inactive
Oc1ccc(Nc2nc(-c3ccncc3)nc3ccccc23)cc1F | inactive
Cn1ccc2cc(-c3ccc4ncnc(NCc5ccc6c(c5)OCO6)c4c3)ccc21 | inactive
Cc1ccc(S(=O)(=O)NC(N)=NCCC[C@@H](NC(=O)CNC(=O)c2ccccc2)C(=O)Nc2cc(C(F)(F)F)ccc2Cl)cc1 | inactive

Structure (SMILES) | Potency
Cc1ccc(OCCn2c(CCNC(=O)/C=C/c3ccccc3Cl)nc3ccccc32)cc1 | inactive
O=C(Nc1ccc(Cl)c(Cl)c1)Nc1cccc(-c2ccncc2)n1 | inactive
Cc1cc2c(s1)c1cnn(Cc3ccc(F)cc3)c(=O)c1n2C | inactive
O=S(=O)(NCC1CN(S(=O)(=O)c2ccc3c(c2)OCCO3)C1)c1c(F)cccc1F | inactive
O=C(O)c1ccc(S(=O)(=O)N[C@H](Cc2ccc([N+](=O)[O-])cc2)C(=O)O)cc1 | inactive
CCOC(=O)C1CCN(C(=O)C2(NC(=O)Nc3ccccc3Cl)CCCCC2)CC1 | inactive
COc1ccc(-c2ccc(=O)n(CC(=O)NCCc3ccccc3)n2)cc1OC | inactive
N#Cc1c(-c2ccco2)no[n+]1[O-] | inactive
Oc1c(C(Nc2ccccn2)c2ccccc2)cc(Cl)c2cccnc12 (stereo not given) | inactive
O=S(=O)(Nc1nccs1)c1ccc(NCc2ccccc2)cc1 | inactive
Cc1ccc(NS(=O)(=O)c2cc3c(cc2/C=C/c2ccccc2)NC(=O)CO3)cc1C | inactive
COc1cc(-c2ccc3ncnc(NCc4nc(C)cs4)c3c2)cc(OC)c1OC | inactive
Cc1cc(C)nc(NC(=S)N2CCN(c3ccc(S(C)(=O)=O)cc3F)CC2)c1 | inactive
Cc1ccc(NC(=O)CSc2nnc(-c3cccc([S+](=O)([O-])N4CCCC4)c3)n2-c2ccccc2)cc1 | inactive
Cc1ccc(OCCn2c(CCNC(=O)c3ccc(Br)cc3)nc3ccccc32)cc1 | inactive
Cc1cc(C)nc(NC(=S)N2CCN(c3ccc(Cl)cc3[N+](=O)[O-])CC2)c1 | inactive
N#CN1CCC(NS(=O)(=O)c2ccc(C(F)(F)F)cc2)CC1 | inactive
CCOc1ccc(C(=O)Oc2ccc(-c3nc4ccccc4[nH]3)cc2)cc1 | inactive
S=C(NCCCc1cnc[nH]1)NCCCN(Cc1ccc(Cl)cc1)c1ccc(Br)cn1 | inactive
Cc1cc(C)nc(NCc2ccc(O)c3ncccc23)c1 | inactive
